Measurements reported in the supplement of paper PMC9135407.
Structures can show the parent of a compound that is named as a salt.

Test system: primary human hepatic stellate cells (donor 1)
Experiment: PSMB2 reference mRNA level vs DMSO (fold); higher = more PSMB2 expression
Settings: 48 h
Protocol: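 Secondary qRT-PCR screen in primary human HSCs (donor 1), 384-well plates, with compounds dispensed in quadruplicate and incubated for 48 h. Cells-to-CT lysates were used for multiplexed TaqMan qPCR of ACTA2 or COL1A1 with PSMB2 as reference. Fold changes versus DMSO come from a linear model (Ct_gene ~ Ct_PSMB2 + plate + chemical). A hit is defined as COL1A1 and ACTA2 FC <0.5 (FDR <0.05) with PSMB2 between 0.2 and 2.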

Compound | PSMB2 reference mRNA level
Cc1ccc2c(c1)c1c3n2CCNC3CCC1 (stereo not given) [Pirlindole mesylate] (20.6667 µM) | 0.807
c1cc(OCCN2CCCCC2)cc(-c2n[nH]c3ccc(-c4nnc[nH]4)cc23)c1 (33.3333 µM) | 0.677
CNCc1ccc(C)c(NC(=O)c2ccc(Nc3nc(-c4ccccc4)c4ccccc4n3)cc2)c1 (33.3333 µM) | 0.000816
c1ccc2c(NCCCCCCCNc3c4c(nc5ccccc35)CCCC4)c3c(nc2c1)CCCC3 [bis(7)-Tacrine] (3.33333 µM) | 0.971
CCCCc1oc2ccccc2c1C(=O)c1cc(I)c(OCCN(CC)CC)c(I)c1 (33.3333 µM) | 0.537
CNCc1ccc(-c2[nH]c3cc(F)cc4c3c2CCNC4=O)cc1 (33.3333 µM) | 0.974
O=C(Nc1cc(C(F)(F)F)cc(C(F)(F)F)c1)c1cc(Cl)ccc1O (33.3333 µM) | 1.2
Cn1cc(CNCC2CCN(c3ncc(C(=O)NO)cn3)CC2)c2ccccc21 [Quisinostat] (33.3333 µM) | 0.103
COc1cc2nc(N3CCCN(C)CC3)nc(NC3CCN(Cc4ccccc4)CC3)c2cc1OC (3.33333 µM) | 0.211
C[C@@H](Oc1cc(-c2cnn(C3CCNCC3)c2)cnc1N)c1c(Cl)ccc(F)c1Cl (11.1 µM) | 0.805
CNCCC(Oc1ccc(C(F)(F)F)cc1)c1ccccc1 (stereo not given) [Fluoxetine hydrochloride] (33.3333 µM) | 0.204
Cc1nc(Nc2ncc(C(=O)Nc3c(C)cccc3Cl)s2)cc(N2CCN(CCO)CC2)n1 (33.3333 µM) | 1.6
O=C1NCN(c2ccccc2)C12CCN(CCCC(c1ccc(F)cc1)c1ccc(F)cc1)CC2 [Fluspirilene] (14.0333 µM) | 1.38
COc1ccc(NS(=O)(=O)c2sc3ccc(Cl)cc3c2C)cc1N1CCNCC1 (33.3333 µM) | 0.507
CCN1CCC(n2cc(CNc3cc(Cl)c4ncc(C#N)c(Nc5ccc(F)c(Cl)c5)c4c3)nn2)CC1 (33.3333 µM) | 0.0139
CCOC(=O)C1=C(COCCN)NC(C)=C(C(=O)OC)C1c1ccccc1Cl (stereo not given) (33.3333 µM) | 1.28
CNCCCC12CCC(c3ccccc31)c1ccccc12 [Maprotiline hydrochloride] (33.3333 µM) | 1.89
NC(N)=NC(=O)c1nc(Cl)c(N2CCCCCC2)nc1N [5-(N,N-hexamethylene)amiloride] (33.3333 µM) | 0.641
CC(/C=C/C(=O)NO)=C\[C@@H](C)C(=O)c1ccc(N(C)C)cc1 [Trichostatin A] (3.33333 µM) | 1.36
C#CC1(O)CC[C@H]2[C@@H]3CCC4=CC(=O)CC[C@@H]4[C@H]3CC[C@@]21CC (stereo not given in full) [Norgestrel] (21.3333 µM) | 1.14

Compound | PSMB2 reference mRNA level
CN1CCC(=C2c3ccccc3C=Cc3ccccc32)CC1 [Cyproheptadine] (33.3333 µM) | 0.904
CNCc1ccc(-c2cc(-c3nc(-c4ccc(S(=O)(=O)C(C)C)cc4)cnc3N)on2)cc1 (11.1 µM) | 0.118
C#C[C@]1(O)CC[C@H]2[C@@H]3CCC4=Cc5oncc5C[C@]4(C)[C@H]3CC[C@@]21C [Danazol] (33.3333 µM) | 0.993
Cc1cnc(-c2cnc(NCCNc3ccc(C#N)cn3)nc2-c2ccc(Cl)cc2Cl)[nH]1 (33.3333 µM) | 2.78
CCCCCCCCCCCCCCCCn1cc[n+](Cc2ccccc2)c1C (11.1 µM) | 0.00468
Cn1cc(C2=C(c3ccc(Cl)cc3Cl)C(=O)NC2=O)c2ccccc21 (33.3333 µM) | 0.517
CC1(C)CC(=O)c2c(C(F)(F)F)nn(-c3ccc(C(N)=O)c(N[C@H]4CC[C@H](OC(=O)CN)CC4)c3)c2C1 (33.3333 µM) | 0.59
Cc1ccc(-c2ccc3c(ccc4sc5c(c43)NC[C@@H](C)NC5=O)n2)cn1 (33.3333 µM) | 3.41
CCN(CC)CCCCNc1ncc2cc(-c3c(Cl)cccc3Cl)c(NC(=O)NC(C)(C)C)nc2n1 (33.3333 µM) | 0.792
CNC(=O)[C@@H](Cc1ccccc1)N(C)C(=O)[C@@H](Cc1ccc2ccccc2c1)N(C)C(=O)/C=C/CC(C)(C)N [Tabimorelin] (33.3333 µM) | 1.83
Cc1ccc(NC(=O)C(C)C)cc1C1CCN(Cc2ccc(Oc3ccc(F)c(F)c3)cc2)CC1 (33.3333 µM) | 2.26
CN1CCC(Nc2ncc3ncnc(Nc4ccc(F)c(Cl)c4)c3n2)CC1 [BIBX 1382 dihydrochloride] (33.3333 µM) | 0.0502
O=C(Nc1ncc(SCCN2CCCC2)s1)[C@]1(c2ccc(S(=O)(=O)C3CC3)cc2)C[C@H]1C1CCCCC1 (11.1 µM) | 0.35
CCCSc1ccc2[nH]c(NC(=O)OC)nc2c1 [Albendazole] (33.3333 µM) | 1.65
O=S(=O)(NCCNC/C=C/c1ccc(Br)cc1)c1cccc2cnccc12 [H-89, Dihydrochloride] (11.1 µM) | 1.02
CCC/C=C\C=C/C(=O)N[C@@H](CC(N)=O)C(=O)NC(CC(N)=O)C(=O)N[C@@H](C(=O)N[C@H](CCCN)C(=O)N[C@@H](C(=O)N[C@@H](C(=O)N[C@@H](C(=O)N[C@H](C(=O)N[C@@H](Cc1ccccc1)C(=O)N[C@H](CCCN)C(=O)NC(C(=O)N[C@H](C(=O)NC(C(=O)NCC(=O)N[C@@H](CC(C)C)C(=O)N[C@H](C)C(=O)NC(C(=O)O)C1CCC(O)C(Cl)C1)C1CCC(O)CC1)[C@H](C)O)C1CCC(O)CC1)[C@H](C)O)C1CCC(O)CC1)C1CCC(O)CC1)[C@H](C)O)C1CCC(O)CC1 (stereo not given in full) (33.3333 µM) | 0.369
CCc1cc2c(cc1CC)CC(NC[C@H](O)c1ccc(O)c3[nH]c(=O)ccc13)C2 [Indacaterol Maleate] (33.3333 µM) | 0.728
CCNC(=O)c1noc(-c2cc(C(C)C)c(O)cc2O)c1-c1ccc(CN2CCOCC2)cc1 (11.1 µM) | 1.72
Cc1nc2ccc(-n3ncc(C(=O)c4cc5ccccc5[nH]4)c3N)cc2[nH]1 (33.3333 µM) | 0.324
CC[C@@H]1C(=O)N(C)c2cnc(Nc3ccc(C(=O)NC4CCN(C)CC4)cc3OC)nc2N1C1CCCC1 (33.3333 µM) | 0.0022
